Among the data in PubChem BioAssay (Tox21) are Potency and outcome values, retold here.

SMILES strings stand for the structures. A number with no mark means an inactive call. Results filed as inconclusive are left out. Activity calls are given as the source filed them. Unless noted, the call rests on the fitted dose curve.

Assay [1] in a line: Nuclear factor erythroid 2-related factor 2/antioxidant responsive element (Nrf2/ARE) small molecule agonists: qHTS cell viability counter screen in human keratinocytes (AID 1919968; active means well fitted curve in the direction sought with a large enough effect in the repeat runs; an effect the other way counts as inactive or inconclusive; further: nearly all actives have a fitted effect of over 55% in size; further: potency means the concentration at half of the fitted maximal effect). The method in brief:
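Seed 1,500 KeratinoSens cells per well, then incubate 5 h at 37 C/5% CO2. Add compounds in DMSO and incubate 23 h. Add CellTiter-Fluor, wait 1 h and read fluorescence.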

Assay [2] is described as follows: Nuclear factor erythroid 2-related factor 2/antioxidant responsive element (Nrf2/ARE) small molecule agonists: luciferase reporter gene qHTS assay in human keratinocytes (AID 1919969; further: nearly all actives have a fitted effect of over 35% in size; further: potency means the concentration at half of the fitted maximal effect). (In general: In a reporter assay the amount or activity of a reporter protein is the signal.)
Assay [3] has as its target Gonadotropin-releasing hormone receptor (Homo sapiens) (UniProt P30968). The experiment in a line: Human gonadotropin-releasing hormone receptor (GnRHR) small molecule agonists, calcium flux assay in GnRHR-HEK293 cells (AID 1920063). Further: nearly all actives have a fitted effect of over 35% in size. In short, it runs like this: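 Cells: HEK293 stably expressing human GnRHR. Steps: overnight (18 h) culture, 1 h calcium dye loading at 37 C, compound addition, kinetic fluorescence read at 480/540 nm. Each compound tested at 15 concentrations in triplicate.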
(Calcium flux is commonly read through the fluorescence of an indicator in the cells.)

Assay [4] concerns the target KiSS-1 receptor (Homo sapiens) (UniProt Q969F8). Description: Human kisspeptin (KISS1R) small molecule agonists, calcium flux assay in KISS1R-HEK293 cells (AID 1920064; active means well fitted curve in the direction sought with a large enough effect in the repeat runs; an effect the other way counts as inactive or inconclusive). In short, it runs like this:
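Cells plated and incubated 18 h; dye added, 1 h at 37 C; compounds in DMSO pinned in; signal read at 480/540 nm every second for 3 min. Each compound tested at 15 concentrations in triplicate.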

Assay [5] in a line: G protein-coupled receptor (GPCR) small molecule agonists, calcium flux assay: HEK293 wild type cell line counter screen (AID 1920065). The method in brief: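 Counter-screen of the Tox21 10K library for non-specific calcium release: dye-loaded cells received compounds in DMSO and were monitored by kinetic fluorescence (480/540 nm, 3 min). Fifteen concentrations, run in triplicate.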

Assay [6] in a line: p53 small molecule agonists, cell-based qHTS assay with human liver microsomes (AID 1963577).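 Further: p53 response element beta-lactamase reporter cells with liver microsomes plus NADPH.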 In short, it runs like this:
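16 h, 37 C exposure of p53RE-bla cells to compounds with human liver microsomes and NADPH (0.5 mg/mL final each); detection via LiveBLAzer mixture, 2 h dark at room temperature.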

The nature of assay [7]: p53 small molecule agonists, cell-based qHTS assay with rat liver microsomes (AID 1963578). In short, it runs like this:
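With rat liver microsomes and NADPH present (0.5 mg/mL final each), p53RE-bla cells are treated with compound for 16 h at 37 C. LiveBLAzer detection mixture is then applied for 2 h at room temperature in the dark.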

Assay [8] in a line: p53 small molecule agonists, cell-based qHTS assay with human liver microsomes: qHTS cell viability counter screen (AID 1963579). Further: nearly all actives have a fitted effect of over 45% in size. Further: potency means the concentration at half of the fitted maximal effect. The method in brief: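 In this multiplexed counter screen, the reporter plates were subsequently treated with CellTiter-Glo so that cell viability, reflected by luminescence, could be recorded for p53RE-bla cells dosed 16 h with compounds under microsomal activation (HLM and NADPH).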
A general note: Quantitative high-throughput screening tests each substance at several concentrations.

The nature of assay [9]: p53 small molecule agonists, cell-based qHTS assay with rat liver microsomes: qHTS cell viability counter screen (AID 1963580). Further: nearly all actives have a fitted effect of over 45% in size. The method in brief: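 In HCT-116 cells carrying a p53 response element-bla reporter, compounds were metabolically activated in situ by rat liver microsomes with NADPH over 16 h. Cell ATP content then served as the cytotoxicity measure.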
Assay [10] has as its target 5-hydroxytryptamine receptor 2A (Homo sapiens) (UniProt P28223). Description: 5-hydroxytryptamine receptor 2A (HTR2A) small molecule antagonists, cell-based qHTS assay (AID 1963586). Further: nearly all actives have a fitted effect of over 45% in size. In short, it runs like this:
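Antagonist-mode intracellular calcium assay: DOI (4 nM) added after 5 min compound pre-incubation at room temperature to dye-loaded HTR2A-CHO cells. Fluorescence followed for 3 min, sampled every second.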

Assay [11] has the same target. The experiment in a line: 5-hydroxytryptamine receptor 2A (HTR2A) small molecule agonists, cell-based qHTS assay (AID 1963587). Further: nearly all actives have a fitted effect of over 30% in size. In short, it runs like this:
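HTR2A-CHO cells, plated 18 h at 37 C/5% CO2, dye-loaded 1 h at 37 C; compounds in DMSO added by pin tool (agonist mode). Intracellular calcium flux read as kinetic fluorescence on FDSS over 2 min at 1 s intervals.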

Assay [12] concerns the target Muscarinic acetylcholine receptor M1 (Homo sapiens) (UniProt P11229). The experiment in a line: Cholinergic receptor muscarinic 1 (CHRM1) small molecule antagonists, cell-based qHTS assay (AID 1963588). Further: nearly all actives have a fitted effect of over 40% in size. The method in brief: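 CHRM1-CHO calcium-flux assay, antagonist mode. Cells were seeded 18 h, dye-loaded 1 h at 37 C and given compound for 5 min at RT, then acetylcholine was added at 50nM. FDSS fluorescence was read 3 min; 15 concentrations, three runs.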

Assay [13] shares this target. Description: Cholinergic receptor muscarinic 1 (CHRM1) small molecule agonists, cell-based qHTS assay (AID 1963589). Further: nearly all actives have a fitted effect of over 35% in size. The method in brief:
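Agonist-mode qHTS in CHO cells stably carrying human muscarinic M1. Intracellular calcium is tracked by fluorescence every second after compound transfer; each compound runs at 15 concentrations in three independent runs.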

Assay [14] can be described thus: cAMP Responsive Elements (CRE) small molecule agonists, cell-based qHTS assay (AID 1963590). The method in brief:
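Agonist mode qHTS in CRE-bla HEK 293T cells: compounds dosed from DMSO for 3 h at 37 C/5% CO2, followed by LiveBLAzer B/G FRET substrate for 2 h at room temperature.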

A short description of assay [15]: cAMP Responsive Elements (CRE) small molecule antagonists, cell-based qHTS assay (AID 1963591; active means well fitted inhibition curve with a large enough effect in the signal ratio in the repeat runs, not every such curve was filed as active; the % refers to the signal ratio). The method in brief:
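Antagonist mode: test compounds are co-incubated with the adenylyl cyclase activator NKH477 (0.25 uM final) on CRE-bla HEK293T cells for 3 h at 37 °C, followed by LiveBLAzer substrate loading.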

The target in assay [16] is Beta-2 adrenergic receptor (Homo sapiens) (UniProt P07550). The experiment in a line: Adrenergic beta2 receptor (ADRB2) small molecule antagonists, cell-based qHTS assay (AID 1963592). Further: series mostly up to about 92 µM; nearly all actives have a fitted effect of over 50% in size. In short, it runs like this:
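Cells (CHO, stable ADRB2 overexpression) incubated 18-20hr at 37C; compounds added from DMSO; agonist mix (1nM isoproterenol, 100uM IBMX, 25uM Ro-20-1724) added; 0.5hr RT; d2-cAMP and anti-cAMP-cryptate added; 1hr RT; 665/615 nm read.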

Assay [17] has the same target. The experiment in a line: Adrenergic beta2 receptor (ADRB2) small molecule agonists, cell-based qHTS assay (AID 1963593).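 Further: CHO cells stably overexpressing human ADRB2.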 The method in brief:
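CHO cells stably over-expressing ADRB2 were plated overnight at 37C, then dosed with compounds plus a stimulation mix containing 100uM IBMX and 25uM Ro-20-1724 for 0.5hr at room temperature. cAMP was measured by HTRF competition, 1hr.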

Assay [18] has as its target D(2) dopamine receptor (Homo sapiens) (UniProt P14416). The experiment in a line: Dopamine D2 receptor (DRD2) small molecule agonists, cell-based qHTS assay (AID 1963594). Further: nearly all actives have a fitted effect of over 35% in size. The method in brief: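 HEK293 cells stably expressing DRD2 were cultured 24 h at 37 C, then given Ro20-1724 (0.1 mM final) and compounds for 10 min at room temperature. NKH477 (200nM) was then added for 30 min. cAMP was read by HTRF.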

Assay [19] has the same target. The experiment in a line: Dopamine D2 receptor (DRD2) small molecule antagonists, cell-based qHTS assay (AID 1963595; active means well fitted inhibition curve with a large enough effect in the signal ratio in the repeat runs, with a control signal flat; the % refers to the signal ratio; further: potency means the concentration at half of the fitted maximal effect). In short, it runs like this: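 Antagonist mode in DRD2-HEK293 cells: after compound addition with 0.1 mM Ro20-1724, cells received quinpirole (12 nM) and NKH477 (200 nM) for 30 min at room temperature; HTRF cAMP read after 1 h detection.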
Assay [20] can be described thus: p53 small molecule agonists, cell-based qHTS assay (AID 1963582; active means well fitted activation curve with a large enough effect in the signal ratio in the repeat runs, not every such curve was filed as active; the % refers to the signal ratio). The method in brief: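 Quantitative HTS in p53RE-bla cells: after a 5 h settling period, compounds delivered in DMSO were left on cells for 16 h at 37 C, and reporter induction was measured as fluorescence following 2 h substrate loading.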

D(2) dopamine receptor (Homo sapiens), sequence (P14416 whole entry, looked up): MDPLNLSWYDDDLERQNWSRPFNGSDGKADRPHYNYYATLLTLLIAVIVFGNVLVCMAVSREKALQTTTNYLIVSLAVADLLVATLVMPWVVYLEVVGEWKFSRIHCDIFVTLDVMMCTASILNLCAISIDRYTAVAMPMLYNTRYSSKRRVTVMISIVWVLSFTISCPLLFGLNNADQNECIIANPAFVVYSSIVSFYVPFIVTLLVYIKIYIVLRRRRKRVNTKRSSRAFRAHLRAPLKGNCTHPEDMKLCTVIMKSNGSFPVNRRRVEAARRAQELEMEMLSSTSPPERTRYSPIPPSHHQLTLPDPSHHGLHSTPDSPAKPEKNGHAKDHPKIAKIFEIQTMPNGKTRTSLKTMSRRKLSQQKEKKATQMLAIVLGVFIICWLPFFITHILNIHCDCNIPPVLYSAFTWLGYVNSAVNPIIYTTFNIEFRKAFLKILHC
Muscarinic acetylcholine receptor M1 (Homo sapiens), sequence (P11229 whole entry, looked up): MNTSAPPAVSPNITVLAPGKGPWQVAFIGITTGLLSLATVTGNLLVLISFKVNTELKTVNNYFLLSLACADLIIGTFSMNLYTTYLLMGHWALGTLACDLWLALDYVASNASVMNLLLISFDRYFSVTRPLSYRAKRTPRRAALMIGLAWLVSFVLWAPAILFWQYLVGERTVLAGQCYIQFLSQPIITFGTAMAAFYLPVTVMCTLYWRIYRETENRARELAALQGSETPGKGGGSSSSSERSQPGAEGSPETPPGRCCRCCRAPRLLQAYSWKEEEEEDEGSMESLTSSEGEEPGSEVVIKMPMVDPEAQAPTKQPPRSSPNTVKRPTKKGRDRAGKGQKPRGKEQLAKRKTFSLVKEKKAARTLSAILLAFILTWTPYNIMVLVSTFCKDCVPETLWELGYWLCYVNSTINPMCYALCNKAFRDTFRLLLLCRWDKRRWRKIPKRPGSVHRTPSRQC
5-hydroxytryptamine receptor 2A (Homo sapiens), sequence (P28223 whole entry, looked up): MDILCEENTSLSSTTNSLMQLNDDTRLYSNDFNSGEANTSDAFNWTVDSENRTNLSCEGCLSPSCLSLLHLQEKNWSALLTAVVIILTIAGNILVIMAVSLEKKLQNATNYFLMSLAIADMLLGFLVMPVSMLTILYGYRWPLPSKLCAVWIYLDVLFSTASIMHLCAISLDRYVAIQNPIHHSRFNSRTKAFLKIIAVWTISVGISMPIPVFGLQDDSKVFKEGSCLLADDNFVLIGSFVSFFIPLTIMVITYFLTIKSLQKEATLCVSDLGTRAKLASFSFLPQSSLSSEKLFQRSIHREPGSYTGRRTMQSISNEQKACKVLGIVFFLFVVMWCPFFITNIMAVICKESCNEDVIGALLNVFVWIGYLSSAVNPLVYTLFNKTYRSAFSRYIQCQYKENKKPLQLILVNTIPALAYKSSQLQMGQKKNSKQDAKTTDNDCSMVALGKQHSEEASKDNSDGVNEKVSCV
KiSS-1 receptor (Homo sapiens), sequence (Q969F8 whole entry, looked up): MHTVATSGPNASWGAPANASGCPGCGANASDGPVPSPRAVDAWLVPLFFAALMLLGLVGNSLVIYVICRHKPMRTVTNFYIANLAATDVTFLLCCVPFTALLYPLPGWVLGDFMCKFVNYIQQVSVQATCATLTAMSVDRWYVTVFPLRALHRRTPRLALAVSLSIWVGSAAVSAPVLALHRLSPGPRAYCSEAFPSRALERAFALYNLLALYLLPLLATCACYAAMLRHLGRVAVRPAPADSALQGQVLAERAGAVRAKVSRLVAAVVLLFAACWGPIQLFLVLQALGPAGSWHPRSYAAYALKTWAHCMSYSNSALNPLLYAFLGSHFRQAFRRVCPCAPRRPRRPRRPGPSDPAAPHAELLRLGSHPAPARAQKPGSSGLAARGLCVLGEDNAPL
Gonadotropin-releasing hormone receptor (Homo sapiens), sequence (P30968 whole entry, looked up): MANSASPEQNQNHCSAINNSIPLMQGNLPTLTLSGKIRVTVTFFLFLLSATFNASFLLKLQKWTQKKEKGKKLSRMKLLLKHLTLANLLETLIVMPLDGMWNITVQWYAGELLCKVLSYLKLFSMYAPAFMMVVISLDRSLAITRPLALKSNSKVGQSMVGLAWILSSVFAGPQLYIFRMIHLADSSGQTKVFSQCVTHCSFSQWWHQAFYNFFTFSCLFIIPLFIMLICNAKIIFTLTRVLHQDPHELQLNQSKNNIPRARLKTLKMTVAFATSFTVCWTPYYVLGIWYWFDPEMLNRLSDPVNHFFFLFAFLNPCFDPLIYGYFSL
Beta-2 adrenergic receptor (Homo sapiens), sequence (P07550 whole entry, looked up): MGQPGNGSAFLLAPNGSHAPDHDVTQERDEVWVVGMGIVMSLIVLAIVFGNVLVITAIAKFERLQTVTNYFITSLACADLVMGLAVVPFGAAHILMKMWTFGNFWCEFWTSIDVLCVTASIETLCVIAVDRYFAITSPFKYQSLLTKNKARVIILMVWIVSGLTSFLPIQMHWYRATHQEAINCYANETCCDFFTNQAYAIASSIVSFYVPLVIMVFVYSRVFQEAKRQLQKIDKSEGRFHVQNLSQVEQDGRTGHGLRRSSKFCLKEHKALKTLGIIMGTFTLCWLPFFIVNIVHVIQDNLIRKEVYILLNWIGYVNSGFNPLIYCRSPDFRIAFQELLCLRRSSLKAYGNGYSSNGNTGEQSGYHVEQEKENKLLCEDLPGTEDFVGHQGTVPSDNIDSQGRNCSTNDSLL

For `CO[Si](CCCn1c(=O)n(CCC[Si](OC)(OC)OC)c(=O)n(CCC[Si](OC)(OC)OC)c1=O)(OC)OC`, the Potency entry in [1], in assay [2], in [3], in [6], in assay [7] and in assay [8] was “inactive” in each case. For the same compound, the Potency entry in assay [9], in assay [10], in assay [11], in assay [12], in assay [13] and in assay [14] was “inactive” throughout. In addition, the Potency result in assay [15], in assay [16], in assay [17], in assay [18] and in [19] was “inactive” throughout. For the same compound, the outcome in [4] and in assay [5] was inactive.

In the case of `c1ccc([C@H]2CN3CCSC3=N2)cc1`, the Potency entry in assay [1], in [2], in assay [3], in assay [6], in assay [7] and in [8] was “inactive” throughout. The Potency result in assay [9], in assay [20], in assay [14], in [15], in assay [16] and in [18] was “inactive” in each case. In [19], the Potency result is “inactive”. Further, the result in assay [4] and in assay [5] was inactive.

As for `CN1CCN(Cc2cc(-c3ccc4[nH]c(=O)oc4c3)co2)[C@@H](c2ccc(F)cc2)C1`, the Potency in [1] is 26.3 µM (active); in assay [2], 13.2 µM (active). In addition, the Potency result in assay [3], in assay [6], in assay [7], in assay [8], in assay [9] and in assay [10] was “inactive” in each case. Further, the Potency result in assay [16] and in assay [17] was “inactive” each time. Further, the result in assay [4] and in assay [5] was inactive.

In the case of `CNc1ccc(O)cc1`, the Potency is 54.4 µM (active) in [1], 24.3 µM (active) in assay [2] and 25.7 µM (active) in assay [8]. Also, the Potency result in [3], in assay [6], in [7], in [9], in [11] and in assay [13] was “inactive” each time. Also, the outcome in [4] and in assay [5] was inactive.

As for `CN1CCC(=C2c3ccccc3C=Cc3ccccc32)CC1`, the Potency entry in assay [1], in [2], in assay [3], in assay [6], in assay [7] and in assay [8] was “inactive” in each case. Also, the Potency result in assay [9], in assay [20], in assay [14], in [15] and in [18] was “inactive” throughout. In addition, the result in assay [4] and in assay [5] was inactive. Also, the Potency in [19] is 13.3 µM (active).

On to `O=C(OCC1CO1)C1CCCCC1C(=O)OCC1CO1` (configuration not stated), for which the Potency result in [1], in assay [3], in [6], in assay [7], in [8] and in assay [9] was “inactive” throughout. Further, the Potency entry in assay [10], in assay [12], in [13], in assay [16], in [18] and in assay [19] was “inactive” each time. Moreover, the Potency in [2] is 68.7 µM (active). Further, the outcome in [4] and in assay [5] was inactive.

Turning to `CC(C)(C)c1cc(CCC(=O)NN)cc(C(C)(C)C)c1O`, the Potency entry in assay [1], in assay [2], in [3], in [6], in assay [7] and in assay [8] was “inactive” throughout. In addition, the Potency entry in assay [9], in assay [10], in [11], in assay [12], in assay [13] and in assay [15] was “inactive” throughout. Besides, the Potency entry in assay [16] and in assay [18] was “inactive” throughout. Also, the result in [4] and in assay [5] was inactive.

Consider `CC(C(=O)O)c1ccc2c(c1)Cc1cccnc1O2` (configuration not stated), for which the Potency result in assay [1], in assay [2], in assay [3], in assay [6], in [7] and in assay [8] was “inactive” each time. Also, the Potency result in [9], in assay [10], in assay [11], in assay [12], in assay [13] and in assay [16] was “inactive” throughout. Further, the Potency entry in [18] is “inactive”. In addition, the result in assay [4] and in assay [5] was inactive.
